A short description of assay [1]: A CellTox Green Cytotoxicity Assay to monitor cytotoxicity in HepG2 cells - 0 hour (AID 1224882). Further: nearly all actives have a fitted effect of over 35% in size. Further: potency means the concentration at half of the fitted maximal effect. An outline of the steps: (§1)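 Fluorescent DNA-binding dye, 600 HepG2 cells/well, 5 h preincubation then compound in DMSO; same plates read at 0–40 h, 37 C.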
The nature of assay [2]: A CellTox Green Cytotoxicity Assay to monitor cytotoxicity in HepG2 cells - 32 hour (AID 1224883). Further: nearly all actives have a fitted effect of over 50% in size. Further: potency means the concentration at half of the fitted maximal effect. A digest of the protocol:
as §1

Assay [3] in a line: A CellTox Green Cytotoxicity Assay to monitor cytotoxicity in HEK293 cells - 8 hour (AID 1224884). Further: nearly all actives have a fitted effect of over 35% in size. Further: potency means the concentration at half of the fitted maximal effect. A digest of the protocol:
(§2)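 Homogeneous no-lysis format: HEK293 cell suspension mixed with CellTox Green reagent, seeded, incubated 5 h at 37 C/5% CO2, then dosed by pintool with compound in DMSO.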

Assay [4] can be described thus: qHTS RealTime-Glo MT Cell Viability Assay in HepG2 cells - 16 hour (AID 1224885). Further: nearly all actives have a fitted effect of over 50% in size. Further: potency means the concentration at half of the fitted maximal effect. A digest of the protocol: (§3)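 Luminescence read-out: viable HepG2 cells reduce a prosubstrate to a NanoLuc substrate, giving a signal proportional to live cell number. Reads taken at 0, 8, 16, 24, 32 and 40 h of compound exposure at 37 C.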
Background: In qHTS, concentration-response curves come from the screen itself.

The nature of assay [5]: qHTS RealTime-Glo MT Cell Viability Assay in HEK293 cells - 24 hour (AID 1224886). Further: nearly all actives have a fitted effect of over 50% in size. Further: potency means the concentration at half of the fitted maximal effect. On activity change, negative = cytotoxicity: top concentration of the series differs between compounds. A digest of the protocol:
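Nonlytic real-time viability readout: viable cells convert prosubstrate to NanoLuc substrate, giving luminescence proportional to live cell number. HEK293, 600 cells/well, compound added after 5 h, continuous culture at 37 C.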

A short description of assay [6]: qHTS RealTime-Glo MT Cell Viability Assay in HEK293 cells - 8 hour (AID 1224887). Further: nearly all actives have a fitted effect of over 50% in size. Further: potency means the concentration at half of the fitted maximal effect. On activity change, negative = cytotoxicity: top concentration of the series differs between compounds. An outline of the steps: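 Measured as luminescence from the same continuously cultured HEK293 wells at successive time points (0, 8, 16, 24, 32, 40 h) after compound addition. Reagent present from seeding; dosing at 5 h; incubation 37 C.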
A short description of assay [7]: A CellTox Green Cytotoxicity Assay to monitor cytotoxicity in HEK293 cells - 16 hour (AID 1224888). Further: nearly all actives have a fitted effect of over 35% in size. Further: potency means the concentration at half of the fitted maximal effect. An outline of the steps:
as §2

A short description of assay [8]: A CellTox Green Cytotoxicity Assay to monitor cytotoxicity in HepG2 cells - 8 hour (AID 1224890). Further: nearly all actives have a fitted effect of over 45% in size. Further: potency means the concentration at half of the fitted maximal effect. A digest of the protocol:
as §1

Assay [9] in a line: qHTS assay to identify small molecule antagonists of the estrogen receptor alpha (ER-alpha) signaling pathway using the BG1 cell line in the presence of 0.1 nM 17-beta-estradiol - cell viability counter screen (AID 1259241). Further: nearly all actives have a fitted effect of over 40% in size. An outline of the steps: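 Live-cell protease activity (CellTiter-Fluor fluorescence, 30 min) was read in the same wells after VM7Luc4E2 cells had been exposed to compounds with 0.1 nM 17beta-estradiol for 22 hr at 37C.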

Assay [10] can be described thus: qHTS assay to identify small molecule antagonists of the androgen receptor (AR) signaling pathway using the MDA cell line in the presence of 0.5 nM R1881 - cell viability counter screen (AID 1259242). Further: nearly all actives have a fitted effect of over 45% in size. Further: potency means the concentration at half of the fitted maximal effect. A digest of the protocol: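 Human breast carcinoma MDA-kb2 cells, cultured without CO2, receive compounds alongside 0.5 nM (final) R1881 agonist. After 16 hr at 37C, viability is taken as live-cell protease signal.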

Assay [11] deals with Estrogen receptor (Homo sapiens) (UniProt P03372). In words: qHTS assay to identify small molecule antagonists of the estrogen receptor alpha (ER-alpha) signaling pathway using the BG1 cell line in the presence of 0.1 nM 17-beta-estradiol (AID 1259244). Further: nearly all actives have a fitted effect of over 50% in size. Further: potency means the concentration at half of the fitted maximal effect. A digest of the protocol: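 Seeding of stripped-serum-adapted VM7Luc4E2 cells, 24 h attachment, compound transfer, then 0.1 nM final 17beta-estradiol; after 22 h incubation, ONE-Glo reagent and luminescence reading.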
Sequence of Estrogen receptor (Homo sapiens) (P03372 whole entry, looked up): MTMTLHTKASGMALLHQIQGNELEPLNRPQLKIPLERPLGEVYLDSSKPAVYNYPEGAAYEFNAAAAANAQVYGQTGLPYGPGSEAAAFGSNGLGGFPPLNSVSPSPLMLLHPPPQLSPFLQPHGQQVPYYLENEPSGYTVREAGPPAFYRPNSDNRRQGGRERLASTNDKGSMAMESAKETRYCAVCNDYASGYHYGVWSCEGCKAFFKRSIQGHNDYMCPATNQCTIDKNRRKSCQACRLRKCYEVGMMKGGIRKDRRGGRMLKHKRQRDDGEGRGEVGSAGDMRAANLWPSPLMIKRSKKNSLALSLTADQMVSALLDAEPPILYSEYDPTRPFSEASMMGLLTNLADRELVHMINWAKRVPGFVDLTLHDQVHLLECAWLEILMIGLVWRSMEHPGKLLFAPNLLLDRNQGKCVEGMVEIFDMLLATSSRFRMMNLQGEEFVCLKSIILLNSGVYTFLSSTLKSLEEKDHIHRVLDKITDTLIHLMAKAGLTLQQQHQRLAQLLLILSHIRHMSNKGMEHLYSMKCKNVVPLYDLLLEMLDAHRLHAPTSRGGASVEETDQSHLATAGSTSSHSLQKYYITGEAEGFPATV

Assay [12] can be described thus: qHTS assay to identify small molecule HDAC inhibitors (AID 1259364).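 Further: wild-type HCT-116 cells with endogenous class I/II HDAC activity; top concentration of the series differs between compounds; nearly all actives have a fitted effect of over 45% in size.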 A digest of the protocol:
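After a 2 hr compound incubation (37C, 5% CO2), HCT-116 cells seeded at 1,500/well the day before received HDAC-Glo reagent; signal read as luminescence after 30 min at room temperature.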

Assay [13] can be described thus: qHTS assay to identify small molecule HDAC inhibitors - cell viability counter screen (AID 1259365). A digest of the protocol: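 HCT-116 (wild type), 1,500 cells/well, overnight 37C/5% CO2; compound in DMSO 2hr; CellTiter-Glo 30min RT; luminescence read.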
Assay [14] in a line: qHTS assay to identify small molecule agonists of the sonic hedgehog signaling (Shh) pathway - cell viability counter screen (AID 1259366). Further: nearly all actives have a fitted effect of over 50% in size. Further: potency means the concentration at half of the fitted maximal effect. An outline of the steps:
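CellTiter-Fluor fluorescence read-out, 1 hr at 37C, added after 23hr compound exposure. Cells: 3T3 Gli1-Luc, an NIH/3T3 clone with stably integrated Gli1-Luc reporter, plated 4hr before compound.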

Assay [15] is described as follows: qHTS assay to identify small molecule antagonists of the sonic hedgehog signaling (Shh) pathway (AID 1259369; calls by dose curve; further: nearly all actives have a fitted effect of over 45% in size; further: potency means the concentration at half of the fitted maximal effect). An outline of the steps: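 Gli1 transcriptional reporter (firefly Luc) in NIH/3T3 background, conditioned-medium activated. 24hr exposure, luminescence endpoint.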
A short description of assay [16]: qHTS RealTime-Glo MT Cell Viability Assay in HepG2 cells - 0 hour (AID 1224889). Further: nearly all actives have a fitted effect of over 50% in size. Further: potency means the concentration at half of the fitted maximal effect. An outline of the steps: as §3
The nature of assay [17]: qHTS assay to identify small molecule antagonists of the sonic hedgehog signaling (Shh) pathway - cell viability counter screen (AID 1259367). Further: nearly all actives have a fitted effect of over 55% in size. Further: potency means the concentration at half of the fitted maximal effect. A digest of the protocol: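 Cytotoxicity was assessed in parallel with Shh reporter activity by measuring live-cell protease fluorescence (CellTiter-Fluor) in NIH/3T3 cells stably carrying Gli1-Luc, treated with compound under conditioned medium stimulation for 23 hr plus 1 hr reagent incubation.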

The nature of assay [18]: qHTS assay to identify small molecule agonists of the sonic hedgehog signaling (Shh) pathway (AID 1259368; calls by dose curve;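 further: NIH/3T3-derived 3T3Gli1-Luc cells carrying a stable Gli1-driven firefly luciferase reporter; series mostly up to about 92 µM; nearly all actives have a fitted effect of over 15% in size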). An outline of the steps:
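Stable NIH/3T3 Gli1-Luc reporter clone; 24 hr cpd exposure after a 4 hr settling period; luminescence endpoint.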

The nature of assay [19]: qHTS assay to identify small molecule phospholipidosis (PLD) inducers (AID 1259344; active means well fitted curve in the direction sought with a large enough effect; an effect the other way counts as inactive or inconclusive; further: potency means the concentration at half of the fitted maximal effect). A digest of the protocol:
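Cells (HepG2, 900 per well) attach for 4 h, receive LipidTOX Red and compound together, incubate 24 h at 37 C, are fixed 30 min with paraformaldehyde/Hoechst, then imaged at one site per well.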

In assay [20] the target is Androgen receptor (Homo sapiens) (UniProt P10275). In words: qHTS assay to identify small molecule antagonists of the androgen receptor (AR) signaling pathway using the MDA cell line in the presence of 0.5 nM R1881 (AID 1259243). Further: nearly all actives have a fitted effect of over 50% in size. Further: potency means the concentration at half of the fitted maximal effect. A digest of the protocol: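 Cells: MDA-kb2 (MMTV-luc). Stimulus: 0.5 nM R1881. Time: 16 hr, 37C, no CO2. Detection: ONE-Glo luminescence after 30 min at RT.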
Sequence of Androgen receptor (Homo sapiens) (P10275 whole entry, looked up): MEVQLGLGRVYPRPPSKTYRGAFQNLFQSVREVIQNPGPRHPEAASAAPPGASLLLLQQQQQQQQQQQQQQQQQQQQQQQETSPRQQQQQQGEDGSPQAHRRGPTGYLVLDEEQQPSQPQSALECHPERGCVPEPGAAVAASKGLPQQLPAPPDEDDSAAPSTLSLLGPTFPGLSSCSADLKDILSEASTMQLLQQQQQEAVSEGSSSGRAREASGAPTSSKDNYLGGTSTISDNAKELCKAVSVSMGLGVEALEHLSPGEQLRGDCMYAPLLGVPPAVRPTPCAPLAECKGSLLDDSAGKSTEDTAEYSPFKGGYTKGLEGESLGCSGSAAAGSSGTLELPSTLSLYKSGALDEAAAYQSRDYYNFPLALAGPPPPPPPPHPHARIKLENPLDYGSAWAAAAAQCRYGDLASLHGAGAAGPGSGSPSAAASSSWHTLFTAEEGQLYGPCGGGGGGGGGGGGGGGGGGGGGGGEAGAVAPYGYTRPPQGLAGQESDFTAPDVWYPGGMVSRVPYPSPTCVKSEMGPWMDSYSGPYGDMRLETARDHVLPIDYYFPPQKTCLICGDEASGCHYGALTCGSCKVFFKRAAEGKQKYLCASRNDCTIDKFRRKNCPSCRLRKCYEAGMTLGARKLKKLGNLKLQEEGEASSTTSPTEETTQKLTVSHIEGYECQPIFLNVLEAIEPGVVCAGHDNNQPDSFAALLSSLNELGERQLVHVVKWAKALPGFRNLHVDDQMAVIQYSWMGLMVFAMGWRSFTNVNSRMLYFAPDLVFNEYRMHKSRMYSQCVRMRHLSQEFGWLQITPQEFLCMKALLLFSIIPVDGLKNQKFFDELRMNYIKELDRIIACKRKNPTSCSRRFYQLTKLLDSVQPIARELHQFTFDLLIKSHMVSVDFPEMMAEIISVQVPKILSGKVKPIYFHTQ

Values joined by “and” are separate entries in the source; they are usually repeats but may differ in a detail not shown here. Equal entries are not always repeated. Results filed as inconclusive are left out. Where a structure was tested more than once in an assay, its records may differ in their call. Active and inactive are the calls of the source. Unless noted, the call rests on the fitted dose curve; in most records, active means well fitted curve in the direction sought with a large enough effect in the repeat runs; inconclusive means weak or mixed curves; inactive means no such curve, though single readings can be large; an effect the other way counts as inactive or inconclusive.
On the % scale 0 is the no-effect control and ±100 the full control effect.

As for `CC1(C)CC(O)CC(C)(C)N1`, the Potency entry in assay [1], in assay [2], in assay [3], in assay [4], in [5] and in [6] was “inactive” each time. Also, the Potency result in assay [7], in [8], in [9], in assay [10], in assay [11] and in assay [12] was “inactive” throughout. The Potency result in assay [13], in assay [14] and in assay [15] was “inactive” each time.
`CCC(CC)C(C)CCOC(C)=O` (stereo unspecified): the Potency result in assay [1], in assay [2], in assay [3], in [4], in assay [5] and in assay [6] was “inactive” each time. In addition, the Potency entry in assay [7], in [16], in [8], in assay [9], in [10] and in assay [12] was “inactive” in each case. Also, the Potency result in assay [13], in [14], in [17], in assay [18] and in assay [15] was “inactive” in each case.
On to `C=CC(C)(CCC=C(C)C)OC=O` (stereo unspecified), for which the Potency result in [1], in assay [2], in assay [3], in assay [4], in assay [5] and in assay [6] was “inactive” each time. Also, the Potency result in [7], in [16], in assay [8], in assay [9], in assay [10] and in [11] was “inactive” each time. Also, the Potency result in [12], in assay [13], in [17], in assay [18] and in assay [15] was “inactive” throughout.
Regarding `Cc1cc(C(C#N)c2ccc(Cl)cc2)c(Cl)cc1NC(=O)c1cc(I)cc(I)c1O` (stereo unspecified), the Potency entry in [1], in [2], in assay [3], in [4], in assay [5] and in [6] was “inactive” throughout. Besides, the Potency entry in [7], in assay [16], in assay [8], in [9], in assay [10] and in assay [19] was “inactive” each time. Further, the Potency result in assay [12], in assay [13], in assay [14] and in assay [18] was “inactive” each time. Also, the Potency in assay [15] was 26.6 µM (active).
For the molecule `Clc1ccnc(Cl)n1`, the Potency result in assay [1], in assay [2], in [3], in [4], in assay [5] and in assay [6] was “inactive” each time. Also, the Potency result in assay [7], in assay [16], in assay [8], in assay [9], in assay [10] and in [13] was “inactive” in each case. The Potency result in assay [14] and in assay [18] was “inactive” in each case.
Turning to `C=CC(=O)Nc1cc2c(Nc3ccc(F)c(Cl)c3)ncnc2cc1OCCCN1CCOCC1`, the Potency result in [1], in assay [3], in assay [7], in assay [8], in [11] and in [12] was “inactive” each time. Besides, the Potency entry in assay [13] and in assay [18] was “inactive” each time. For the same molecule, the Potency is 6.01 µM (active) in assay [2]; 8.49 µM (active) in assay [4]; 10.7 µM (active) in assay [5]; 9.52 µM (active) in assay [6]; 9.52 µM (active) in assay [16]; 0.376 µM (active) in assay [10]. In addition, the Potency in assay [20] was 7.5 µM (active); in assay [19] it was 0.891 µM (active); in [14] it was 3.76 µM (active); in assay [17], 7.5 µM (active); in assay [15], 1.68 µM (active).
For `CCCNCCC`, the Potency entry in [1], in assay [2], in assay [3], in assay [4], in assay [5] and in assay [6] was “inactive” throughout. Also, the Potency entry in assay [7], in [8], in assay [9], in assay [10], in assay [12] and in assay [13] was “inactive” in each case. In addition, the Potency result in assay [14], in assay [17], in assay [18] and in assay [15] was “inactive” in each case.
Regarding `CCCCCCOC(=O)C(C)CC` (stereo unspecified), the Potency entry in assay [1], in assay [2], in assay [3], in assay [4], in assay [5] and in assay [6] was “inactive” each time. The Potency entry in [7], in [8], in assay [9], in assay [10], in assay [20] and in assay [11] was “inactive” in each case. The Potency entry in assay [12], in assay [13], in assay [17], in assay [18] and in assay [15] was “inactive” each time.
Consider `CCC(CC)(CC(=O)Nc1cccc(/C=C/c2nc(C3CCC3)cs2)c1)C(=O)O`, for which the Potency entry in [1], in assay [2], in [3], in assay [4], in [5] and in assay [6] was “inactive” each time. Also, the Potency entry in [7], in [8], in assay [9], in assay [10], in assay [11] and in [19] was “inactive” each time. Also, the Potency entry in [12], in assay [13], in assay [14], in assay [17], in [18] and in assay [15] was “inactive” throughout.
In the case of `O=C(O)CN(CCN(CC(=O)O)CC(=O)O)CC(=O)O`, the Potency in assay [1] was 1.74 µM (active); in [2], 1.74 µM (active); in assay [3], 1.96 µM (active); in [7] it was 1.96 µM (active); in [8] it was 1.74 µM (active). In [4], the activity change, negative = cytotoxic was -5.14% [at 2.72 µM] (inactive). Further, the activity change, negative = cytotoxicity in assay [5] was 5.68% [at 2.72 µM] (inactive); in assay [6] it was -1.21% [at 2.72 µM] (inactive); in assay [16], -5.49% [at 2.72 µM] (inactive); in assay [9] it was -6% [at 3.27 µM] (inactive); in [13] it was 0.173% [at 3.27 µM] (inactive). The viability change, negative = cytotoxic is 4.5% [at 3.26 µM] (inactive) in assay [10], 3.2% [at 3.27 µM] (inactive) in assay [14] and -2.72% [at 3.27 µM] (inactive) in [17]. Moreover, in assay [19], the Potency result is “inactive”. Moreover, the activity change, negative = inhibition was 2.84% [at 3.27 µM] (inactive) in [12] and 12.7% [at 3.27 µM] (inactive) in [15]. Moreover, in [18], the activity change was 0.474% [at 3.27 µM, stronger effect = higher value] (inactive).
For the molecule `CCCCCCCCCCCCCC[N+](C)(C)C`, the Potency result in assay [1], in assay [16], in assay [19], in assay [12], in [13] and in assay [17] was “inactive” each time. For the same molecule, the Potency result in [18] is “inactive”. The Potency in [2] is 10.6 µM (active) and 17.4 µM (active) and 21.3 µM (active); in assay [3], 47.3 µM (active) and 43.6 µM (active); in assay [4] it was 16.8 µM (active) and 48.9 µM (active); in assay [5], 16.8 µM (active) and 21.8 µM (active); in [6], 53.1 µM (active) and inactive; in assay [7], 47.3 µM (active) and 48.9 µM (active) and 47.7 nM (active). The Potency in assay [8] was 18.8 µM (active) and 54.9 µM (active) and inactive; in assay [10], 23.5 µM (active); in assay [11], 2.96 µM (active) and 3.85 µM (active) and 26.6 µM (active); in [14], 21 µM (active) and 27.3 µM (active) and inactive; in [15], 27.3 µM (active) and 531 nM (active).

These data come from PubChem BioAssay (Tox21).
